Sampled rows, rich in hits. Any-hit rate of the full collection: about 19%.
HT1080 IDH1KD tx: HT-1080 IDH1 knockdown cell toxicity (counter line); HT-1080 IDH1 knockdown viability, ATP luminescence, 48 h; Potency, µM (doses to about 46.1 µM), most hits filed as cytotoxic; actives 2% (n = 360,000); AID 686971
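Viability of IDH1-knockdown HT-1080 fibrosarcoma cells was assessed by CellTiter-Glo after 48 h at 37 °C with titrated compound; concentration-effect curves were classified by fit quality and response size.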
TDP1 cell noCPT: qHTS for Inhibitors of human tyrosyl-DNA phosphodiesterase 1 (TDP1): qHTS in cells in absence of CPT | actives 15% (n = 420,000) | DT40 Tdp1-/- hTDP1 cells, no CPT, ATP luminescence, 48 h | Potency, µM (doses to about 46.2 µM), usual class: inhibitors | AID 686978, 2013; also: nearly all actives have a fitted effect of over 55% in size
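Readout: luminescence from CellTiter-Glo after 30 min in the dark at RT. Cells: DT40 Tdp1-/- with stable hTDP1, 400/well. Exposure: compounds alone, ≥48 hr, 37 °C.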
IL-1B inflam inh: inflammasome signaling inhibition, IL-1 beta readout; THP-1 LPS/ATP IL-1B secretion, AlphaLISA, 16 h; hits give low values; activity change, % at 57.5 µM; actives 4.7% (n = 360,000); AID 743279; in the data active = activity change below about -50%; inconclusive = mostly about -30% to -49%
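Secreted IL-1B measured by AlphaLISA bead assay after 16 h compound exposure of THP-1 cells; compounds (final up to 57.5 uM) added 1 h before LPS (250 ng/mL) and ATP (1.25 mM) stimulation; lower signal means less secretion.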
TDP1 cell CPT: growth inhibition of DT40 Tdp1-/-;hTDP1 cells with camptothecin (screen for TDP1 inhibitors); chicken DT40 Tdp1-/-;hTDP1 cells + 20 nM CPT, ATP luminescence, 48 h; Potency, µM (highest dose often 46.2 µM), most hits filed as inhibitors; actives 12% (n = 420,000); AID 686979; also: nearly all actives have a fitted effect of over 55% in size
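Chicken DT40 Tdp1-/- cells complemented with human TDP1, 400 cells/well, exposed to compounds plus 20 nM camptothecin for at least 48 h at 37 C; viability read as ATP content by CellTiter-Glo luminescence.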
HT1080-NT tox: kills 2HG-producing HT-1080-NT fibrosarcoma cells. HT-1080-NT fibrosarcoma viability, CellTiter-Glo ATP luminescence, 48 h. Potency, µM (titrated, usually from 46.1 µM), usual class: cytotoxic. actives 1.6% (n = 360,000). AID 686970;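 also: NT is the 2HG producing partner of a matched IDH1 knockdown line; nearly all actives have a fitted effect of over 55% in size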
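Viability of the 2HG-overproducing fibrosarcoma line after 48 hours of compound exposure at 37 degrees C was determined by luminescence with CellTiter-Glo, and concentration-effect curves were then fitted and categorized.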
Numbers stand for hits. Unless noted, calls follow the shape of the dose curve; as a rule, active = well fitted curve in the direction sought with a large enough effect; inconclusive = small, poorly fitted or top-dose-only effect, or another doubt; inactive = no such curve, though single readings can be large; an effect the other way counts as inactive or inconclusive.

Results for CC(CC(C)(C)N1CC1)=NNC(=O)Nc1cccc2ccccc12 ?
HT1080 IDH1KD tx: inactive; TDP1 cell noCPT: 2.91µM; IL-1B inflam inh: inactive; TDP1 cell CPT: 3.66µM; HT1080-NT tox: inactive

Results for COc1cc([C@@H]2c3cc4c(cc3[C@@H](O)[C@H]3COC(=O)[C@H]23)OCO4)cc(OC)c1O ?
TDP1 cell noCPT: 0.11µM; TDP1 cell CPT: 0.1µM

Results for NC(CO)Cc1ccccc1 (stereo not drawn) ?
TDP1 cell noCPT: inactive; TDP1 cell CPT: inactive

How did N#CN do in these assays?
TDP1 cell noCPT: inactive; TDP1 cell CPT: inactive

Results for COC1C(O)C(C)OC(OC2CCC3(C)C(CCC4C3C(O)CC3(C)C(C5=CC(=O)OC5)CCC43O)C2)C1O (stereo not drawn) ?
HT1080 IDH1KD tx: 0.82µM; TDP1 cell noCPT: 2.1µM; IL-1B inflam inh: inactive; TDP1 cell CPT: 1.8µM; HT1080-NT tox: 1.5µM

How did COC(=O)CC1Oc2ccc(C)cc2-n2cc(-c3ccc(F)cc3)nc21 (stereo not drawn) do in these assays?
TDP1 cell noCPT: 9.2µM; TDP1 cell CPT: 18µM

How did COC(=O)C1=C(c2ccc(-c3ccccc3)c(F)c2)C[C@@H]2CC[C@H]1N2C(=O)N1CCc2cc(OC)c(OC)cc2C1 do in these assays?
HT1080 IDH1KD tx: inactive; TDP1 cell noCPT: inconclusive; IL-1B inflam inh: inconclusive; TDP1 cell CPT: inconclusive; HT1080-NT tox: inactive

Results for COC(=O)C1=C(c2ccc(F)cc2OCc2ccccc2)C[C@@H]2CC[C@H]1N2C(=O)N1CCC(C)CC1 ?
HT1080 IDH1KD tx: inconclusive; TDP1 cell noCPT: inconclusive; IL-1B inflam inh: inactive; TDP1 cell CPT: inconclusive; HT1080-NT tox: inconclusive

Results for O=C1/C(=C/c2cc([N+](=O)[O-])ccc2Cl)N2CCC1CC2 ?
HT1080 IDH1KD tx: inactive; TDP1 cell noCPT: 16µM; IL-1B inflam inh: inactive; TDP1 cell CPT: 18µM; HT1080-NT tox: inactive

What do the screens show for `COc1cc2c(cc1OC)C13CCN4CC5=CCOC6CC(=O)N2C1C6C5C3C4` (stereo not drawn) (tested in a mixture with another compound)?
HT1080 IDH1KD tx: inactive; TDP1 cell noCPT: inconclusive; IL-1B inflam inh: inactive; TDP1 cell CPT: 13µM; HT1080-NT tox: inactive

Results for C=CCn1c(O)c(C(CC)=NCCC2=CCCCC2)c(=O)[nH]c1=O ?
HT1080 IDH1KD tx: inactive; TDP1 cell noCPT: inactive; IL-1B inflam inh: inactive; TDP1 cell CPT: inconclusive; HT1080-NT tox: inactive

What do the screens show for `COP(=S)(OC)SCn1nnc2ccccc2c1=O`?
TDP1 cell noCPT: 23.1µM; IL-1B inflam inh: -92.7; TDP1 cell CPT: inconclusive

Results for CCN1C[C@@]2(COC)C3[C@@H](OC)[C@H]4[C@@H]1[C@@]3(C1C[C@@]3(O)[C@H](OC(=O)c5ccccc5)C1[C@]4(OC(C)=O)[C@@H](O)[C@H]3OC)[C@@H](OC)C[C@H]2O (stereo partly drawn) ?
HT1080 IDH1KD tx: inactive; TDP1 cell noCPT: inactive; IL-1B inflam inh: inactive; TDP1 cell CPT: inactive; HT1080-NT tox: inactive

What do the screens show for `C=CCn1c(O)c(/C=C2\C=Nc3ccccc32)c(=O)[nH]c1=O`?
HT1080 IDH1KD tx: inactive; TDP1 cell noCPT: inactive; IL-1B inflam inh: inactive; TDP1 cell CPT: inactive; HT1080-NT tox: inconclusive

Results for Cc1ccc(S(=O)(=O)N2CCCCC2)cc1NC(=O)Nc1ccc(Cl)cc1Cl ?
HT1080 IDH1KD tx: inactive; TDP1 cell noCPT: inconclusive; IL-1B inflam inh: inactive; TDP1 cell CPT: 2.59µM; HT1080-NT tox: inactive

Results for CCOC(=O)c1ccc(N2C(=O)CC(N3CCC(O)(c4ccc(Cl)cc4)CC3)C2=O)cc1 (stereo not drawn) ?
HT1080 IDH1KD tx: inactive; TDP1 cell noCPT: inconclusive; IL-1B inflam inh: inactive; TDP1 cell CPT: inconclusive; HT1080-NT tox: inactive

How did ClCCOCOCCCl do in these assays?
HT1080 IDH1KD tx: inactive; TDP1 cell noCPT: inactive; IL-1B inflam inh: inactive; TDP1 cell CPT: inactive; HT1080-NT tox: inactive

Bioassay records deposited in PubChem BioAssay by National Center for Advancing Translational Sciences (NCATS).
